Compound activity from PubChem.
Shown are actives, neighbours in structure and some others; about 21% of the full set was active somewhere.
DRD3 agonist: agonists of human D3 dopamine receptor; 410,000 compounds, 0.58% hits; D3R DiscoveRx beta-arrestin cells, luminescence, 90 min; AID 652048; max activation, %; in the data active = max activation above about 30%; note: 0% is about no effect
Target sequence (P35462 whole entry, looked up): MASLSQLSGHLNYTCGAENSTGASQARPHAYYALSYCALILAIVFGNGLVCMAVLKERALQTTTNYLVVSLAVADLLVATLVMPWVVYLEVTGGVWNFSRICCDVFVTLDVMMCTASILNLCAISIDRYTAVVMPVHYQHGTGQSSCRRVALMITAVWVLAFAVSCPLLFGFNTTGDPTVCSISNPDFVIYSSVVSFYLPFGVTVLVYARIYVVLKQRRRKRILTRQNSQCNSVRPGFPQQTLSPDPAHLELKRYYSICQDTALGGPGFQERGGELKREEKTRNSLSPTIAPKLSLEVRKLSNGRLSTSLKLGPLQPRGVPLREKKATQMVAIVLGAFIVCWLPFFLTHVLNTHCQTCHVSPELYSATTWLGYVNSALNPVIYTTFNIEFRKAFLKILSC
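Cells at 1500/well, incubated overnight, then treated with pinned compounds (dopamine as control) for 90 min at 37 degrees C. DiscoveRx reagent added for 30 - 60 minutes at room temperature; luminescence read.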
ClpP mod: qHTS Assay for Activators of ClpP; purified B. subtilis ClpP, FRET peptide cleavage, 20 min; Potency, µM (doses to about 57.5 µM), without a hit: top-dose activity change, negative = active; 340,000 compounds, 1.9% hits; AID 651965, 2013; active = well fitted falling curve with a large enough effect; inconclusive = small, poorly fitted or top-dose-only effect; inactive = no such curve, though single readings can be large or run the other way; note: potency is the fitted concentration of half-maximal effect; the source files actives as falling curves though it sought activators and does not explain the sign; nearly all actives have a fitted effect of over 65% in size
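ClpP 10 microg/mL final, pH 8 Tris/KCl buffer with BSA, glycerol, Tween-20; compound pinned in; FRET-FV substrate; RT 20 min; Ex320/Em430; ΔFRET vs ADEP 5.8 microM, DMSO, no enzyme.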
D3 antag: blocks the human D3 dopamine receptor. P35462. D3R cells, DiscoveRx beta-arrestin luminescence, antagonist mode; hits give low values. AID 652054. 360,000 compounds, 2.5% hits. max response, negative = inhibition, %; in the data active = max response below about -50%; inconclusive = no clear call, values can overlap the other calls; note: % is set by controls: 0 for no effect and ±100 for the full control effect
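Cells expressing the human receptor were seeded at 1500 cells/well, incubated overnight at 37 degrees C in 5% CO2, then exposed to library compounds with dopamine controls for 90 minutes at 37 degrees C before luminescent detection.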
TDP1 cell CPT: DT40-hTDP1 cell growth loss with CPT; chicken DT40 Tdp1-/-;hTDP1 cells + 20 nM CPT, ATP luminescence, 48 h; Potency, µM (series often up to 46.2 µM), for the others: top-dose activity change, negative = growth inhibition, hits mostly inhibitors; 420,000 compounds, 12% hits; note: potency is the fitted concentration of half-maximal effect; % is set by controls: 0 for no effect and ±100 for the full control effect; nearly all actives have a fitted effect of over 55% in size
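Chicken DT40 Tdp1-/- cells stably complemented with human TDP1 were seeded at 400 cells/well in medium containing 20 nM camptothecin, exposed to pin-transferred compounds, and grown at 37 °C for at least 48 hr. Viability was read as ATP luminescence.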
TDP1 cell noCPT: qHTS for Inhibitors of human tyrosyl-DNA phosphodiesterase 1 (TDP1): qHTS in cells in absence of CPT. DT40 Tdp1-/- hTDP1 cells, no CPT, ATP luminescence, 48 h. 420,000 compounds, 15% hits. Potency, µM (titrated, usually from 46.2 µM), inactives show top-dose activity change, negative = growth inhibition, actives largely listed as inhibitors. AID 686978, 2013; note: potency is the fitted concentration of half-maximal effect; % is set by controls: 0 for no effect and ±100 for the full control effect; nearly all actives have a fitted effect of over 55% in size
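Luminescent ATP content (CellTiter-Glo) served as the growth readout. Knockout chicken DT40 cells expressing human TDP1 were exposed to compounds without camptothecin for a minimum 48 hr at 37 °C.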
IL-1B inflam inh: inflammasome signaling inhibition, IL-1 beta readout | THP-1 LPS/ATP IL-1B secretion, AlphaLISA, 16 h; hits give low values | activity change, % at 57.5 µM | 360,000 compounds, 4.7% hits | AID 743279; in the data active = activity change below about -50%; inconclusive = mostly about -30% to -49%; note: % is set by controls: 0 for no effect and ±100 for the full control effect
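THP-1 cells pretreated 1 hr with compounds (up to 57.5 uM final), then stimulated with LPS (250 ng/mL final) plus ATP (1.25 mM final); secreted IL-1B measured by AlphaLISA after 16 hr, decreased signal indicating inhibition.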
Starred values were filed as active, the others as inactive; ? = inconclusive; . = no result given; [ ] = remark or other dose. Unless noted, calls come from the whole dose curve; as a rule, active = well fitted inhibition curve with a large enough effect; inconclusive = small, poorly fitted or top-dose-only effect; inactive = flat fitted curve, though single readings scatter.

SMILES	DRD3 agonist	ClpP mod	D3 antag	TDP1 cell CPT	TDP1 cell noCPT	IL-1B inflam inh
COc1cc(C(=O)Nc2ccc(-c3cc(C(F)(F)F)nn3-c3ccccc3)cc2)cc(OC)c1OC	5.6	-2.9%	.	16.4µM*	14.6µM*	.
CCn1c(N)cc(=O)[nH]c1=S	-11.7	0.7%	?	-7.1%	-8.8%	44.8
c1cncc(-c2nccc(-n3ccnc3)n2)c1	.	.	.	-6.6%	-24.9%	.
CC(=O)N1CCN(c2ccc(NC(=O)c3ccc(C(C)(C)C)cc3)cc2)CC1	17.3	0.5%	-88.5*	?	25.9µM*	-95.0*
CC(=Nc1ccccc1)C1=C(O)C(Cc2ccc(F)cc2)NC1=O (centres undefined)	-13.4	-0.3%	0.0	1.03µM*	1.16µM*	16.5
CCN1C(=O)C(CC(=O)NC)N(NC(=O)c2ccccc2)C1=S (centres undefined)	-0.1	25.1µM*	8.9	1.9%	-10.1%	2.6
Cn1cnnc1Sc1ccc(CN2CCOc3ccc(C4=CCCCC4)cc3C2)o1	.	.	.	-1.2%[9.04 µM]	?	.
Cc1ccc(-c2nc3cc(C)c(Br)c(C)n3c2CC2CCCCC2)cc1	-7.8	-1.2%	-26.7	?	13µM*	0.0
CCCCNC(=S)NC(C)(C)CO	-3.3	0.6%	2.2	-1.2%	5.5%	21.1
COc1cccc2c1Oc1ncccc1N(c1ccc(C(=O)NCc3cccc(C)c3)s1)C2	8.5	31.6µM*	.	?	?	.
CSc1ccccc1NC(=O)C1(C)CCN1C(=O)CCC1CCCC1 (centres undefined)	-1.2	-3.3%	16.5	?	?	9.8
Clc1cccc(Cl)c1C1Nc2cccc3cccc(c23)N1	2.2	.	13.8	?	?	-25.8
COc1ccc(N(C(=O)CNC(=O)c2cccs2)C(C(=O)NCC2CCCO2)c2ccccc2)c(OC)c1 (centres undefined)	-7.4	.	10.5	1.3%	-15.5%	-2.0
O=C(C[C@H]1C/C=C\C[C@@H](Cc2ccc(F)cc2)C(=O)O[C@@H](c2ccccc2)CNC1=O)NCCO	8.4	-1.4%	17.8	-10.6%	?	0.0
CCOC(=O)c1c(C)[nH]c(CCC(=O)NCc2cccc(OC)c2)c1C	8.9	-0.5%	.	?	?	.
CN(C)S(=O)(=O)N1CCN(CC(O)COc2ccc3cc(Br)ccc3c2)CC1 (centres undefined)	3.8	1.2%	21.0	14.6µM*	8.2µM*	-2.9
CCOC(=O)c1c(C)[nH]c(C(=O)OC(C(=O)N(C)C)c2ccccc2)c1C (centres undefined)	.	-1.2%	.	10µM*	10µM*	.
CC(=O)N1CCN(c2ccc(NC(=O)c3cc(Cl)ccc3Cl)cc2)CC1	9.3	-1.7%	2.8	-29.2%	-13.9%	-62.8*
C=CC[C@@H](CC(=O)N[C@H](CO)Cc1ccccc1)C(=O)N[C@H](COC(=O)[C@@H](CC=C)Cc1ccc(F)cc1)Cc1c[nH]c2ccccc12	18.6	-2.8%	18.8	13µM*	18.4µM*	?
